Results published in PubChem BioAssay (Tox21).
Records with an inconclusive call do not appear. Calls of active or inactive are those of the source. Unless noted, calls follow the shape of the full dose curve.

Assays:
[1] = Nuclear factor erythroid 2-related factor 2/antioxidant responsive element (Nrf2/ARE) small molecule agonists: qHTS cell viability counter screen in human keratinocytes (AID 1919968; active = well fitted curve in the direction sought with a large enough effect in the repeat runs; an effect the other way counts as inactive or inconclusive; also: nearly all actives have a fitted effect of over 55% in size; also: potency is read from the fitted curve at half-maximal effect)
Outline: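 HaCaT ARE reporter line, 1,500 cells/well; 5 h settle, 37 C/5% CO2; cpd in DMSO pinned; 23 h exposure; CellTiter-Fluor, 1 h; fluorescence.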

[2] = Nuclear factor erythroid 2-related factor 2/antioxidant responsive element (Nrf2/ARE) small molecule agonists: luciferase reporter gene qHTS assay in human keratinocytes (AID 1919969); also: nearly all actives have a fitted effect of over 35% in size; also: potency is read from the fitted curve at half-maximal effect
[3] = molecular target: KiSS-1 receptor (Homo sapiens) (UniProt Q969F8); assay: Human kisspeptin (KISS1R) small molecule agonists, calcium flux assay in KISS1R-HEK293 cells (AID 1920064; active = well fitted curve in the direction sought with a large enough effect in the repeat runs; an effect the other way counts as inactive or inconclusive)
Outline: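 Stable human KISS1R HEK293 line; 18 h plating, 37 C/5% CO2; calcium dye 1 h 37 C; compound pin transfer; kinetic fluorescence Ex/Em 480/540, 3 min.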

[4] = G protein-coupled receptor (GPCR) small molecule agonists, calcium flux assay: HEK293 wild type cell line counter screen (AID 1920065)
Outline: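 Kinetic fluorescence at Ex/Em 480/540, recorded every second over 3 min, served as the read-out after compound addition. Each compound was tested at 15 concentrations in triplicate on cells pre-loaded with calcium dye for 1 h.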

[5] = p53 small molecule agonists, cell-based qHTS assay with human liver microsomes: qHTS cell viability counter screen (AID 1963579); also: nearly all actives have a fitted effect of over 45% in size
Outline: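 After the 460/530 nm beta-lactamase read, CellTiter-Glo was added to the same wells and luminescence measured after 30 min at room temperature, giving viability of p53RE-bla cells treated 16 h with compounds plus microsomes and NADPH.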

[6] = p53 small molecule agonists, cell-based qHTS assay: qHTS cell viability counter screen (AID 1963581); also: nearly all actives have a fitted effect of over 45% in size
Outline: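 HCT-116 p53RE-bla cells, 4,000/well, plated 5 h before compound pin transfer; 16 h at 37 C; bla substrate 2 h RT; then CellTiter-Glo, 30 min RT, luminescence.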

[7] = molecular target: 5-hydroxytryptamine receptor 2A (Homo sapiens) (UniProt P28223); assay: 5-hydroxytryptamine receptor 2A (HTR2A) small molecule antagonists, cell-based qHTS assay (AID 1963586); also: nearly all actives have a fitted effect of over 45% in size
Outline: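 Antagonist-mode intracellular calcium assay: DOI (4 nM) added after 5 min compound pre-incubation at room temperature to dye-loaded HTR2A-CHO cells. Fluorescence followed for 3 min, sampled every second.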

[8] = molecular target: 5-hydroxytryptamine receptor 2A (Homo sapiens) (UniProt P28223); assay: 5-hydroxytryptamine receptor 2A (HTR2A) small molecule agonists, cell-based qHTS assay (AID 1963587); also: nearly all actives have a fitted effect of over 30% in size; also: potency is read from the fitted curve at half-maximal effect
Outline: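 CHO cells stably expressing human HTR2A, plated 18 h, loaded with calcium dye 1 h at 37 C. Agonist mode: compounds added and intracellular calcium fluorescence recorded kinetically for 2 min at 1 sec intervals.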

[9] = molecular target: Muscarinic acetylcholine receptor M1 (Homo sapiens) (UniProt P11229); assay: Cholinergic receptor muscarinic 1 (CHRM1) small molecule agonists, cell-based qHTS assay (AID 1963589); also: nearly all actives have a fitted effect of over 35% in size
Outline: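 Human M1 in stable CHO line; 18 h plating, 1 h dye load 37 C; cpd added (agonist mode); Ca2+ fluorescence kinetic read, 1 s intervals; 15 conc, 3 runs.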

[10] = cAMP Responsive Elements (CRE) small molecule agonists, cell-based qHTS assay (AID 1963590); also: potency is read from the fitted curve at half-maximal effect
Outline: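 HEK 293T CRE-bla, 2,000 cells/well, 18 h preincubation 37 C/5% CO2; cpds (DMSO) pinned, 3 h; LiveBLAzer B/G FRET substrate, 2 h RT.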

[11] = cAMP Responsive Elements (CRE) small molecule antagonists, cell-based qHTS assay (AID 1963591; active = well fitted inhibition curve with a large enough effect in the signal ratio in the repeat runs, not every such curve was filed as active; the % refers to the signal ratio)
Outline: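 Beta-lactamase reporter read by FRET substrate (LiveBLAzer B/G) after 2 h at room temperature. CRE-bla HEK293T cells had received compound plus 0.25 uM (final) NKH477 for 3 h at 37 °C.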

[12] = molecular target: Beta-2 adrenergic receptor (Homo sapiens) (UniProt P07550); assay: Adrenergic beta2 receptor (ADRB2) small molecule antagonists, cell-based qHTS assay (AID 1963592); also: series mostly up to about 92 µM; nearly all actives have a fitted effect of over 50% in size
Outline: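 Cells (CHO, stable ADRB2 overexpression) incubated 18-20hr at 37C; compounds added from DMSO; agonist mix (1nM isoproterenol, 100uM IBMX, 25uM Ro-20-1724) added; 0.5hr RT; d2-cAMP and anti-cAMP-cryptate added; 1hr RT; 665/615 nm read.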

[13] = molecular target: D(2) dopamine receptor (Homo sapiens) (UniProt P14416); assay: Dopamine D2 receptor (DRD2) small molecule agonists, cell-based qHTS assay (AID 1963594); also: nearly all actives have a fitted effect of over 35% in size
Outline: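 HEK293 cells stably expressing human DRD2, pre-treated with PDE inhibitor Ro20-1724 (0.1 mM final) and compound 10 min at room temperature, then stimulated with NKH477 (200nM […]) for 30 min. cAMP read by HTRF (665/620 nm).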

[14] = molecular target: D(2) dopamine receptor (Homo sapiens) (UniProt P14416); assay: Dopamine D2 receptor (DRD2) small molecule antagonists, cell-based qHTS assay (AID 1963595; active = well fitted inhibition curve with a large enough effect in the signal ratio in the repeat runs, with a control signal flat; the % refers to the signal ratio)
Outline: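 HTRF cAMP read-out at 665 and 620 nm emission (340 nm excitation). Antagonist mode: compounds were tested against 12 nM quinpirole in DRD2-HEK293 cells, with 200 nM NKH477 raising cAMP and 0.1 mM Ro20-1724 blocking its breakdown.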

[15] = p53 small molecule agonists, cell-based qHTS assay with human liver microsomes (AID 1963577);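 also: p53 response element beta-lactamase reporter cells with liver microsomes plus NADPH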
Outline: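 Steps: plate p53RE-bla cells, incubate 5 h at 37 C; add compound in DMSO; add microsomes (0.5 mg/mL final) and NADPH (0.5 mg/mL final); incubate 16 h at 37 C; add LiveBLAzer, 2 h RT; read fluorescence.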

[16] = p53 small molecule agonists, cell-based qHTS assay with rat liver microsomes: qHTS cell viability counter screen (AID 1963580); also: nearly all actives have a fitted effect of over 45% in size
Outline: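 Viability is assessed in parallel with the p53 reporter read: HCT-116 p53RE-bla cells receive compounds plus rat microsomes and NADPH (0.5 mg/mL final apiece), incubate 16 h at 37 C, and then CellTiter-Glo luminescence is recorded.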

[17] = p53 small molecule agonists, cell-based qHTS assay (AID 1963582; active = well fitted activation curve with a large enough effect in the signal ratio in the repeat runs, not every such curve was filed as active; the % refers to the signal ratio; also: potency is read from the fitted curve at half-maximal effect)
Outline: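 Reporter line: p53RE-bla. Pre-incubation 5 h, 37 C, 5% CO2; compound (DMSO, pin tool) 16 h, 37 C; B/G FRET substrate 2 h RT; fluorescence intensity read.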

[18] = molecular target: Muscarinic acetylcholine receptor M1 (Homo sapiens) (UniProt P11229); assay: Cholinergic receptor muscarinic 1 (CHRM1) small molecule antagonists, cell-based qHTS assay (AID 1963588); also: nearly all actives have a fitted effect of over 40% in size; also: potency is read from the fitted curve at half-maximal effect
Outline: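 CHRM1-CHO calcium-flux assay, antagonist mode. Cells were seeded 18 h, dye-loaded 1 h at 37 C and given compound for 5 min at RT, then acetylcholine was added at 50nM. FDSS fluorescence was read 3 min; 15 concentrations, three runs.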

[19] = molecular target: Beta-2 adrenergic receptor (Homo sapiens) (UniProt P07550); assay: Adrenergic beta2 receptor (ADRB2) small molecule agonists, cell-based qHTS assay (AID 1963593);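 also: CHO cells stably overexpressing human ADRB2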
Outline: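 CHO cells stably over-expressing ADRB2 were plated overnight at 37C, then dosed with compounds plus a stimulation mix containing 100uM IBMX and 25uM Ro-20-1724 for 0.5hr at room temperature. cAMP was measured by HTRF competition, 1hr.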

[20] = p53 small molecule agonists, cell-based qHTS assay with rat liver microsomes (AID 1963578)
Outline: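 Metabolic activation is supplied by rat liver microsomes with NADPH (each 0.5 mg/mL final). p53RE-bla cells incubate with compound 16 h at 37 C; reporter activity is measured by LiveBLAzer fluorescence.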
% is scaled to controls: 0 for no effect and ±100 for the full control effect.

Sequence of Beta-2 adrenergic receptor (Homo sapiens) (P07550 whole entry, looked up): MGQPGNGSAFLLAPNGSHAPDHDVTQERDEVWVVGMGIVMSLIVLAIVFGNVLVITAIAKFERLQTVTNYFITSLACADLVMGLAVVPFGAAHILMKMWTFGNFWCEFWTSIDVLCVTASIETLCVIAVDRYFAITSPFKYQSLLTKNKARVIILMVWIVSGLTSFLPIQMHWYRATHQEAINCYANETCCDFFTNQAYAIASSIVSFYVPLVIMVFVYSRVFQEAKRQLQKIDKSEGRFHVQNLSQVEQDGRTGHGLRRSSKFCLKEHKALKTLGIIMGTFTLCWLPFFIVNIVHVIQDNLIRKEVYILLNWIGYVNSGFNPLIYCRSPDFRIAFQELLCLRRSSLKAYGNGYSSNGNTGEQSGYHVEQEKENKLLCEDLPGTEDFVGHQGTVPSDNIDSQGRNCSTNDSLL
Sequence of 5-hydroxytryptamine receptor 2A (Homo sapiens) (P28223 whole entry, looked up): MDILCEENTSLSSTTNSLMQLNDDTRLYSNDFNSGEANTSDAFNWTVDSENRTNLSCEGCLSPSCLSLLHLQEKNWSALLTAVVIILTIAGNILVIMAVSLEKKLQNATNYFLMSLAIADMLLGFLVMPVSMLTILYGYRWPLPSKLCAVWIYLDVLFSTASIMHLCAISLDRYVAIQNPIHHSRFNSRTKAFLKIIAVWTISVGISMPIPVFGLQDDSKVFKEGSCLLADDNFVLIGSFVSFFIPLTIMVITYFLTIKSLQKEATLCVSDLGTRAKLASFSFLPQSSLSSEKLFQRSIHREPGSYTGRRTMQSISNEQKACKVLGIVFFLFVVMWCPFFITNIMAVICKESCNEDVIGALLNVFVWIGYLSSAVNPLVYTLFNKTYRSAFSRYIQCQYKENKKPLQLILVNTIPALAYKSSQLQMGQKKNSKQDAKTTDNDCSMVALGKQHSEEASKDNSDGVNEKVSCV
Sequence of Muscarinic acetylcholine receptor M1 (Homo sapiens) (P11229 whole entry, looked up): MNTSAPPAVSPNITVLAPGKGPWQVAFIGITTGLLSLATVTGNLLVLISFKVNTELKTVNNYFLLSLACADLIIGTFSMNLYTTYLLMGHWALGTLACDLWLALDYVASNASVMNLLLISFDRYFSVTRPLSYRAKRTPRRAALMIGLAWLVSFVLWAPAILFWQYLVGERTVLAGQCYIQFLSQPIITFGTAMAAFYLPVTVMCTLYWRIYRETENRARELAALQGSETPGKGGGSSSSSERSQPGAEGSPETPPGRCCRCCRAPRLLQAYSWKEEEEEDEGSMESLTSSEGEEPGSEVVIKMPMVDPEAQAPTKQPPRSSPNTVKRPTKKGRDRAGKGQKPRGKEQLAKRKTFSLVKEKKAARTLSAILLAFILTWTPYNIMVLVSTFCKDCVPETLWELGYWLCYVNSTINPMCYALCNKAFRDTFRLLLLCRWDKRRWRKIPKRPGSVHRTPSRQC
Sequence of D(2) dopamine receptor (Homo sapiens) (P14416 whole entry, looked up): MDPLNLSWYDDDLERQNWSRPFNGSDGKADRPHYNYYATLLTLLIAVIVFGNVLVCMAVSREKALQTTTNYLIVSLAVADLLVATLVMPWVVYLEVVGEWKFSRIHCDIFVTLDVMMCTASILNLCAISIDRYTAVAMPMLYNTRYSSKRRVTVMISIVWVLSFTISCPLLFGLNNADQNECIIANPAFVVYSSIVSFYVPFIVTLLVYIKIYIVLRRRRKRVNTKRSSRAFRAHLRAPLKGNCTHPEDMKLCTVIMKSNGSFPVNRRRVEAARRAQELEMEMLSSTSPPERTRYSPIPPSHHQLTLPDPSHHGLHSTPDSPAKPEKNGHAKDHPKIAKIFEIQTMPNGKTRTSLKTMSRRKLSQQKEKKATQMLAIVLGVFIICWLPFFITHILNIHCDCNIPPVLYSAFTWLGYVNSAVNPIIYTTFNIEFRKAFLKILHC
Sequence of KiSS-1 receptor (Homo sapiens) (Q969F8 whole entry, looked up): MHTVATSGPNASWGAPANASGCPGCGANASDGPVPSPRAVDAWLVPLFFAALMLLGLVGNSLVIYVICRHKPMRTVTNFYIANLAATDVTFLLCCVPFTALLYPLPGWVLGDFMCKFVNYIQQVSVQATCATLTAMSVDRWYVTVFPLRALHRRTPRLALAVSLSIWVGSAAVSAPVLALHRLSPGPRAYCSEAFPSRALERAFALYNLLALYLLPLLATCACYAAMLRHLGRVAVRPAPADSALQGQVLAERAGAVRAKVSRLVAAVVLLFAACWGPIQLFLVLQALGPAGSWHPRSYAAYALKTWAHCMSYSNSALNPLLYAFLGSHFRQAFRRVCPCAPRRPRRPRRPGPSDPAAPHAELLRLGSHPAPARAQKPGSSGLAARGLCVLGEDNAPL

CC(=O)SCc1ccco1
inactive: Potency [1] | Potency [2] | Potency [3] | Potency [4] | Potency [5] | Potency [6] | Potency [7] | Potency [8] | Potency [9] | Potency [10] | Potency [11] | Potency [12] | Potency [13] | Potency [14]

CC(NCCC(c1ccccc1)c1ccccc1)c1ccccc1 (stereo not given)
inactive: Potency [2] | Potency [4] | Potency [15] | Potency [5] | Potency [16] | Potency [6] | Potency [17] | Potency [7] | Potency [18] | Potency [13]
active: Potency [1] 26.6 µM | Potency [8] 23.9 µM

CSCC[C@H](NC(=O)[C@H](Cc1c[nH]c2ccccc12)NC(=O)CCNC(=O)OC(C)(C)C)C(=O)N[C@@H](CC(=O)O)C(=O)N[C@@H](Cc1ccccc1)C(N)=O
inactive: Potency [1] | Potency [2] | Potency [3] | Potency [4] | Potency [5] | Potency [10] | Potency [11] | Potency [12] | Potency [13] | Potency [14]

Nc1nc(Cl)nc2c1ncn2[C@H]1C[C@H](O)[C@@H](CO)O1
active: Potency [17] 0.572 µM | Potency [10] 60.7 µM
inactive: Potency [1] | Potency [2] | Potency [3] | Potency [5] | Potency [16] | Potency [6] | Potency [12] | Potency [13] | Potency [14]

CC(C)NCC(O)c1cc(O)cc(O)c1 (stereo not given)
inactive: Potency [1] | Potency [2] | Potency [3] | Potency [4] | Potency [5] | Potency [16] | Potency [6] | Potency [8] | Potency [18] | Potency [9] | Potency [12] | Potency [13] | Potency [14]

CCOC(=O)c1ccccc1OC
inactive: Potency [1] | Potency [2] | Potency [4] | Potency [5] | Potency [16] | Potency [6] | Potency [7] | Potency [10] | Potency [11] | Potency [12] | Potency [13] | Potency [14]

CNC(=O)C(c1ccccc1)c1ccccc1
inactive: Potency [1] | Potency [2] | Potency [3] | Potency [4] | Potency [5] | Potency [6] | Potency [7] | Potency [8] | Potency [18] | Potency [9] | Potency [10] | Potency [11] | Potency [12] | Potency [13] | Potency [14]

COc1ccc(/C=N/NC(=O)c2ccncc2)cc1OC
inactive: Potency [1] | Potency [2] | Potency [3] | Potency [4] | Potency [5] | Potency [16] | Potency [6] | Potency [8] | Potency [18] | Potency [9] | Potency [10] | Potency [11] | Potency [12] | Potency [13] | Potency [14]

Cc1cc(=O)c2c(O)c3c(O)cc(=O)c4c3c3c(cc(O)c1c23)C(C)(C)C=4O
active: Potency [1] 4.11 µM | Potency [8] 0.657 µM
inactive: activity, positive = activation [2] 7.38% [at 19 µM] | activation [3] 3.73% [at 15.8 µM] | activation [4] 4.32% [at 11.8 µM] | activity change, negative = cytotoxicity [5] -4.38% [at 13.5 µM] | activity change, negative = cytotoxicity [16] -8.38% [at 13.5 µM] | activity, negative = inhibition [7] 1.4% [at 12.7 µM] | activity, negative = inhibition [18] 5.23% [at 12.6 µM] | activation [9] 13.3% [at 15.8 µM] | activity change, negative = inhibition [12] 0.889% [at 19 µM] | activation [19] 3.3% [at 19 µM] | activation [13] -19.9% [at 19 µM] | activity change, negative = inhibition [14] 5.59% [at 18.9 µM]

CCCCOC(=O)CCCCC(=O)OCCCC
inactive: Potency [1] | Potency [2] | Potency [3] | Potency [4] | Potency [5] | Potency [16] | Potency [6] | Potency [8] | Potency [9] | Potency [10] | Potency [11] | Potency [12] | Potency [19] | Potency [13] | Potency [14]

CC(C(O)c1ccccc1)N(C)CCOC(c1ccccc1)c1ccccc1 (stereo not given)
inactive: Potency [2] | Potency [3] | Potency [15] | Potency [20] | Potency [5] | Potency [16] | Potency [6] | Potency [9] | Potency [13] | Potency [14]
active: Potency [1] 18.8 µM | Potency [8] 23.9 µM | Potency [18] 1.16 µM

C[C@H](NC(CCc1ccccc1)C(=O)O)C(=O)N1CCC[C@H]1C(=O)O (stereo not given in full)
inactive: Potency [1] | Potency [2] | Potency [3] | Potency [4] | Potency [5] | Potency [16] | Potency [6] | Potency [8] | Potency [18] | Potency [9] | Potency [10] | Potency [12] | Potency [19] | Potency [13] | Potency [14]

NNc1nc(-c2ccccc2)cs1
inactive: Potency [1] | Potency [3] | Potency [4] | Potency [16] | Potency [6] | Potency [8] | Potency [18] | Potency [9] | Potency [12] | Potency [13] | Potency [14]
active: Potency [2] 62.9 µM

C[C@@H](NCCCc1cccc(C(F)(F)F)c1)c1cccc2ccccc12
inactive: Potency [2] | Potency [4] | Potency [20] | Potency [5] | Potency [16] | Potency [17] | Potency [13]
active: Potency [1] 29.8 µM | Potency [8] 23.9 µM
